The record followed here is PubChem BioAssay (NCI).

Test systems include NCI-H23 lung; NCI-H226 lung; NCI-H322M lung; HOP-62 NSCLC; NCI-H460 lung; HOP-92 NSCLC; NCI-H522 lung; A549/ATCC NSCLC; 786-0 renal; COLO 205 colon.
What all share (test): NCI-60 one-dose screen, 48 h (100 = growth as untreated, 0 = no growth, -100 = all killed)
Common to all, as to conditions: 10 µM unless noted

SMILES strings stand for the structures. The panel holds about 83,000 compounds, 20% with a hit somewhere; the sample as a whole holds those more often.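 Step 1: grow cells in 96-well plates. Step 2: add test compound at a single concentration. Step 3: incubate 48 h. Step 4: record percent growth.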 Values without a mark were called inactive. Activity calls are given as the source filed them. How the source made its calls: active means growth percent below 10; inactive means the rest.

`COc1ccc(/C=C/C(=O)c2ccc(Nc3ccnc4cc(Cl)ccc34)cc2)cc1`: the growth with NCI-H23 lung is 76.2%; in the experiment on NCI-H226 lung, 123%; in the experiment with NCI-H322M lung it was 131%; in the experiment with HOP-62 NSCLC it was 72.3%; in the experiment on NCI-H460 lung, 101%; in the experiment on HOP-92 NSCLC it was 37.9%. In addition, the growth in the experiment on NCI-H522 lung was 73.3%; in the experiment with A549/ATCC NSCLC, 103%; in the experiment on 786-0 renal it was 72.8%; in the experiment on COLO 205 colon it was 117%.

Consider `N#Cc1c(-c2ccc(Cl)cc2)c(C#N)c2c(C#N)c(N)nn2c1N`, for which the growth with NCI-H23 lung was 98.1%; in the experiment with NCI-H226 lung, 86.8%; with NCI-H322M lung, 81.7%; in the experiment on HOP-62 NSCLC, 79.5%; in the experiment with NCI-H460 lung it was 86.9%; with HOP-92 NSCLC, 61%. In addition, the growth is 64.8% in the experiment with NCI-H522 lung, 77.4% in the experiment with A549/ATCC NSCLC, 86.6% in the experiment with 786-0 renal and 95.2% in the experiment with COLO 205 colon.

In the case of `CC(=O)N1N=C(c2ccc(Nc3nc(Nc4ccccc4)nc(Nc4ccccc4)n3)cc2)CC1c1ccccc1` (stereo not given), the growth with NCI-H23 lung is 94%; with NCI-H226 lung, 86%; in the experiment with NCI-H322M lung it was 84.9%; in the experiment with HOP-62 NSCLC, 77.6%; in the experiment with NCI-H460 lung, 86.7%; in the experiment on HOP-92 NSCLC, 61.5%. For the same compound, the growth with NCI-H522 lung was 89.3%; with A549/ATCC NSCLC it was 79.3%; with 786-0 renal it was 86.8%; in the experiment with COLO 205 colon, 68.5%.

Take `CC1=NC2=Nn3c(c4cnn(-c5ccccc5)c4n/c3=N\N)NN2C(c2ccccc2)=C1`: the growth in the experiment with NCI-H23 lung was 87.5%; with NCI-H226 lung, 90.7%; in the experiment with NCI-H322M lung, 87.6%; in the experiment on HOP-62 NSCLC, 96.1%; in the experiment on NCI-H460 lung, 88.5%; with HOP-92 NSCLC, 74.3%. Further, the growth with NCI-H522 lung was 89%; with A549/ATCC NSCLC, 96%; in the experiment with 786-0 renal, 104%; in the experiment on COLO 205 colon, 107%.

Consider `COc1ccc2c(c1)CC[C@H](O)/C2=C/c1cc(OC)c(OC)c(OC)c1`, for which the growth in the experiment with NCI-H23 lung is 30.3%; in the experiment with NCI-H226 lung it was 40.8%; in the experiment with NCI-H322M lung, 60.5%; in the experiment on HOP-62 NSCLC, 34.9%; in the experiment with NCI-H460 lung, 4.68% (active); in the experiment on HOP-92 NSCLC it was 5.25% (active). Further, the growth with NCI-H522 lung was -19.2% (active); in the experiment with A549/ATCC NSCLC, 13.7%; with 786-0 renal, 16.1%; in the experiment on COLO 205 colon, -48.8% (active).

On to `CC(=O)N1N=C(c2ccc(C(F)(F)F)c(F)c2)CC1c1[nH]c(C)c(C(=O)NCC(F)(F)F)c1C` (stereo not given), for which the growth was 78.8% in the experiment with NCI-H23 lung; 56.3% in the experiment with NCI-H226 lung; 74.6% in the experiment on NCI-H322M lung; 64.9% with HOP-62 NSCLC; 52.1% with NCI-H460 lung; 52.4% in the experiment with HOP-92 NSCLC. Besides, the growth was 94.8% in the experiment on NCI-H522 lung, 55.8% in the experiment with A549/ATCC NSCLC, 13.1% with 786-0 renal and 112% in the experiment with COLO 205 colon.

Turning to `CCOC(=O)c1c(NC(=O)c2ccc(Cl)cc2)sc2c(CN(C)C)c(O)ccc12`, the growth is 88% with NCI-H23 lung; 96.1% with NCI-H226 lung; 61.3% in the experiment with NCI-H322M lung; 84.6% in the experiment on HOP-62 NSCLC; 71.3% in the experiment with NCI-H460 lung; 1.75% (active) in the experiment with HOP-92 NSCLC. Also, the growth in the experiment with NCI-H522 lung was 76.5%; with A549/ATCC NSCLC, 69.6%; in the experiment with 786-0 renal, 69.8%; with COLO 205 colon, 5.48% (active).

Consider `NS(=O)(=O)c1ccccc1NC(=O)Nc1nc2ccccc2s1`, for which the growth is 90.8% with NCI-H23 lung; 91.5% in the experiment on NCI-H226 lung; 98% in the experiment on NCI-H322M lung; 96.1% with HOP-62 NSCLC; 103% in the experiment with NCI-H460 lung; 99.1% in the experiment with HOP-92 NSCLC. For the same compound, the growth was 91.9% with NCI-H522 lung, 101% in the experiment with A549/ATCC NSCLC, 98% in the experiment on 786-0 renal and 109% in the experiment with COLO 205 colon.

In the case of `CC(C)=CCCC(C)c1ccc(C)c2c1OCN(CCCCCO)C2` (stereo not given), the growth in the experiment on NCI-H23 lung was 91.3%; in the experiment with NCI-H226 lung it was 98.4%; with NCI-H322M lung, 102%; in the experiment on HOP-62 NSCLC it was 92.5%; in the experiment with NCI-H460 lung it was 81.1%; in the experiment on HOP-92 NSCLC, 27.7%. Also, the growth in the experiment on NCI-H522 lung was -1.75% (active); in the experiment on A549/ATCC NSCLC, 82.5%; with 786-0 renal it was 69.5%; with COLO 205 colon, 90%.

`COc1cc(/C=C2/C=C(c3ccccc3)N(CCc3ccc(S(N)(=O)=O)cc3)C2=O)cc(OC)c1OC`: the growth in the experiment with NCI-H23 lung is 103%; in the experiment with NCI-H226 lung it was 94.6%; in the experiment on NCI-H322M lung it was 100%; in the experiment with HOP-62 NSCLC it was 94%; with NCI-H460 lung, 105%; in the experiment on HOP-92 NSCLC it was 41.9%. The growth with NCI-H522 lung is 81.3%; with A549/ATCC NSCLC, 86.4%; in the experiment with 786-0 renal, 85.5%; in the experiment on COLO 205 colon it was 108%.

Turning to `CCN1C(=O)N(CC)C2C1NN=c1s/c(=C\c3ccccc3F)c(=O)n12` (stereo not given), the growth is 31.9% in the experiment on NCI-H23 lung; 48.5% in the experiment with NCI-H226 lung; 42.6% in the experiment on NCI-H322M lung; 35.1% in the experiment with HOP-62 NSCLC; 2.31% (active) in the experiment with NCI-H460 lung; 40.3% with HOP-92 NSCLC. Moreover, the growth was -8.42% (active) in the experiment with NCI-H522 lung, 7.92% (active) in the experiment with A549/ATCC NSCLC, 20.6% in the experiment with 786-0 renal and -9.98% (active) in the experiment with COLO 205 colon.

With `N=C(N)c1ccc(-c2ccc(-c3ccc(Cl)cc3Cl)s2)cc1`, the growth with NCI-H23 lung is 56.5%; with NCI-H226 lung, 77.9%; in the experiment with NCI-H322M lung, 13.9%; in the experiment with HOP-62 NSCLC, 34.1%; in the experiment with NCI-H460 lung, -66.3% (active); in the experiment with HOP-92 NSCLC, 75.2%. For the same compound, the growth in the experiment with NCI-H522 lung is -28.6% (active); with A549/ATCC NSCLC, -30.2% (active); with 786-0 renal it was -18% (active); in the experiment with COLO 205 colon it was -31.6% (active).

With `COc1ccccc1CNc1c2ccccc2nc2ccccc12`, the growth with NCI-H23 lung was 30.9%; in the experiment with NCI-H226 lung, 39.9%; in the experiment on NCI-H322M lung, 48.6%; in the experiment with HOP-62 NSCLC, 44.5%; with NCI-H460 lung, 10.2%; with HOP-92 NSCLC it was 18.2%. Moreover, the growth in the experiment on NCI-H522 lung was 62.4%; in the experiment with A549/ATCC NSCLC it was 34.2%; with 786-0 renal it was 39.3%; with COLO 205 colon it was 12.8%.
